For five compounds, z-score and composite z-score results are on record in PubChem BioAssay.

The nature of assay [1]: compound effects on differentiated 3T3-L1 adipocyte viability – cell-based, 3T3-L1 adipocytes, calcein-AM fluorescence, 48 h, basal, profiling panel (AID 1163). The settings on record: 3T3-L1 adipocytes viability, higher = more signal.
Assay [2] can be described thus: compound effects on hepatocellular carcinoma cell viability – HepG2, calcein-AM fluorescence, 48 h, basal, profiling panel (AID 1164). The settings on record: higher = more signal.
Assay [3] can be described thus: compound effects on multiple myeloma cell viability – MM1S, calcein-AM fluorescence, 48 h, basal, profiling panel (AID 1165).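 Further: viability of MM1S multiple myeloma cells under basal unstimulated conditions.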 The following applies: higher = more signal.
Assay [4] can be described thus: calcein-AM signal in unstimulated myeloma cells – cell-based, calcein-AM fluorescence, 48 h, PK04 Diversity Set, profiling panel (AID 1166).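 Further: cells grown under basal conditions without added stimulus.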 The settings on record: RPMI8226 myeloma viability, higher = more signal.
Assay [5] in a line: JC-1 mitochondrial signal, unstimulated HepG2 cells – cell-based, JC-1 fluorescence, 24 h, 100 nL compound, profiling panel (AID 1167). The following applies: HepG2 mitochondrial potential, higher = more signal.
The nature of assay [6]: JC-1 mitochondrial signal, unstimulated adipocytes – cell-based, JC-1 fluorescence, 3T3-L1 adipocytes, 24 h, 100 nL compound, profiling panel (AID 1168). The settings on record: JC-1 mitochondrial fluorescence, higher = more signal, called active from +8 up or from −8 down.
Assay [7] in a line: JC-1 mitochondrial signal, unstimulated myeloma cells – cell-based, JC-1 fluorescence, RPMI8226, 24 h, 100 nL compound, profiling panel (AID 1169). The settings on record: JC-1 mitochondrial potential fluorescence, higher = more signal.
The nature of assay [8]: JC-1 mitochondrial signal, unstimulated MM1S myeloma – cell-based, JC-1 fluorescence, 24 h, 100 nL compound, profiling panel (AID 1170). The settings on record: MM1S mitochondrial potential, higher = more signal.
Assay [9] can be described thus: resazurin metabolic signal in A549 cells – cell-based, resazurin fluorescence, 24 h, PK04 Diversity Set, profiling panel (AID 1171). The following applies: A549 viability, higher = more signal, called active from +8 up or from −8 down. (Alamar Blue is a resazurin reagent that responds to reducing activity.)
The nature of assay [10]: resazurin metabolic signal in HepG2 cells – cell-based, resazurin fluorescence, 24 h, PK04 Diversity Set, profiling panel (AID 1172). The following applies: HepG2 viability, higher = more signal.
Assay [11] in a line: budding yeast growth changes without added modifier – OD600, strain BY4716, 24 h, basal condition, primary screen (AID 1173). The settings on record: S. cerevisiae BY4716 growth, OD600, 24 h; higher = more signal, called active from +8 up or from −8 down.
Assay [12] can be described thus: viability profiling in MM1S myeloma cells – cell-based, resazurin fluorescence, basal, 24 h, PK04 Diversity Set, profiling panel (AID 1174). The settings on record: higher = more signal, called active from +8 up or from −8 down.
The target in assay [13] is Dihydroorotate dehydrogenase (quinone), mitochondrial (Plasmodium falciparum (isolate 3D7)) (UniProt Q08210). Description: inhibition of P. falciparum DHODH – biochemical, C-terminal His tag, absorbance 600 nm, primary screen (AID 1175).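 Further: recombinant parasite enzyme with a five histidine tag at its C terminus.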 The settings on record: PfDHODH enzyme, DCIP absorbance 600 nm; higher = more signal, called active from +8 up or from −8 down.
Sequence of Dihydroorotate dehydrogenase (quinone), mitochondrial (Plasmodium falciparum (isolate 3D7)) (Q08210 whole entry, looked up): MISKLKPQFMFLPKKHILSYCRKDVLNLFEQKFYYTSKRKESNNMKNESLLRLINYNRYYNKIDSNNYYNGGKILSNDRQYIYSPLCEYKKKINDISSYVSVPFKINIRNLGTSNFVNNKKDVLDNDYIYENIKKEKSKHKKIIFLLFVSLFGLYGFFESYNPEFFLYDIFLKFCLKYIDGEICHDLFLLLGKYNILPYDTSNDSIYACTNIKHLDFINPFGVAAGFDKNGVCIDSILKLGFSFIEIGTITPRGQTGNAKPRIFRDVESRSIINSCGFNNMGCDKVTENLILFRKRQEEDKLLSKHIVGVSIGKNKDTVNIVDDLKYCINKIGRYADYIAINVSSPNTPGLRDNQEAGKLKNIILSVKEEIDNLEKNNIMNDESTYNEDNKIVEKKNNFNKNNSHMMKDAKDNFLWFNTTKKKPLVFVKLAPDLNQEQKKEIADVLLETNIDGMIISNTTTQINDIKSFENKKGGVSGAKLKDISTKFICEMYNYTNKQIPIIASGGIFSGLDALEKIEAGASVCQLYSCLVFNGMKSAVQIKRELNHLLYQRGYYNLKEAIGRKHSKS
Assay [14] in a line: growth modulation of vineyard yeast isolate – strain RM11-1a, OD600, basal, 24 h, primary screen (AID 1177).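 Further: cultures grown under basal conditions with no added stressor.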 The following applies: S. cerevisiae RM11-1a growth, OD600, 24 h; higher = more signal, called active from +8 up or from −8 down.
A short description of assay [15]: growth of efflux-deficient E. coli DRC39 – strain DRC39, OD650, 24 h, E. coli filamentation inducers, primary screen (AID 1178).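 Further: growth measured as culture turbidity by optical density at 650 nm.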 The following applies: E. coli DRC39 acrAB, higher = more signal, called active from +8 up or from −8 down.
A short description of assay [16]: growth of efflux-deficient E. coli DRC39 – strain DRC39, OD650, 48 h, E. coli filamentation inducers, primary screen (AID 1179).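 Further: screen aims at cell division blockers that make cells filament.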 The following applies: E. coli DRC39 delta-acrAB growth, higher = more signal, called active from +8 up or from −8 down.
A short description of assay [17]: viability profiling in RPMI8226 myeloma cells – cell-based, resazurin fluorescence, basal, 24 h, PK04 Diversity Set, profiling panel (AID 1180).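 Further: RPMI8826 multiple myeloma cell line at 5000 cells per well.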 The settings on record: higher = more signal.
Assay [18] has as its target E3 ubiquitin-protein ligase XIAP (Homo sapiens) (UniProt P98170). Description: small molecules binding XIAP protein – biophysical, small-molecule microarray, fluorescence 635 nm, primary screen (AID 1181).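 Further: score merges 667 nm emission and signal to noise over triplicate slides.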 The settings on record: higher = more signal.
Assay [19] deals with XIP peptide (Xip251-270) binding. In words: XIP fragment 251-270 binding compounds – biochemical, small-molecule microarray, fluorescence 635/667 nm, 0.1 µg/mL protein, primary screen (AID 1182). The settings on record: fluorescent protein binding, 635 nm, higher = more signal, called active from +8 up or from −8 down.
For another assay, the system named is XIP peptide (Xip251-270). Description: compounds binding XIP fragment 251-270 – biochemical, small-molecule microarray, fluorescence 635/667 nm, 0.5 µg/mL protein, primary screen (AID 1183). The following applies: fluorescence 635 nm, higher = more signal.

Activity calls are given as the source filed them.

Sequence of E3 ubiquitin-protein ligase XIAP (Homo sapiens) (P98170 whole entry, looked up, the tested form may be a part): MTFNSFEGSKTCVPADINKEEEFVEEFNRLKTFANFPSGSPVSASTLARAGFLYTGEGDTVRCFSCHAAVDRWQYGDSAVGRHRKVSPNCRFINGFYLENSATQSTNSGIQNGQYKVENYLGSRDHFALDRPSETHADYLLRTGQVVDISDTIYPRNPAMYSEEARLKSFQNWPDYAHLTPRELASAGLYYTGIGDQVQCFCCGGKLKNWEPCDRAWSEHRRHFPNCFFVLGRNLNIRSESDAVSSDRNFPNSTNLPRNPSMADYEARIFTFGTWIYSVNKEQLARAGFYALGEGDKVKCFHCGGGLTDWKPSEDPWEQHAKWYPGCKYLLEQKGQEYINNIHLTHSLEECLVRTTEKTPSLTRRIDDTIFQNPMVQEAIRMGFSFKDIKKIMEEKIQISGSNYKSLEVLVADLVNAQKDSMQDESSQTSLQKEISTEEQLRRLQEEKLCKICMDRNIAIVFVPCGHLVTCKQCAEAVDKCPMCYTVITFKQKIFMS

In the case of `O=C(NCc1ccccc1)[C@@H]1c2ccccc2C(=O)N(Cc2ccccc2Cl)[C@H]1c1ccc(CO)cc1`, the z-score in assay [1] is 1.23; in assay [2] it was -0.005; in assay [3] it was 0.138; in assay [4], -0.256; in assay [5], 1.99; in assay [6] it was -0.0174 (inactive). Moreover, the z-score in [7] is -0.939; in [8], -0.0877; in assay [9] it was 1.39 (inactive); in assay [10], 0.714; in assay [11] it was -1.18 (inactive); in assay [12], 0.687 (inactive). Besides, the z-score in assay [14] was -1.44 (inactive); in assay [15] it was 0.392 (inactive); in [16], 0.123 (inactive); in assay [17], 1.63. Further, the composite z-score in assay [13] is -1.17 (inactive); in assay [18], 0.0115; in assay [19] it was 0.188 (inactive); in the assay on XIP peptide (Xip251-270) it was 0.819.

Consider `COC(=O)c1c2oc(c1C(=O)OC)C(=O)N[C@@H](C(C)C)Cn1nncc1C1(CCCCC1)NC(=O)N[C@H](CO)CC2`, for which the z-score was -0.5 in [1]; 0.619 in assay [2]; 0.276 in assay [3]; -0.161 in [4]; 1.58 in assay [5]; 0.994 (inactive) in [6]. In addition, the z-score was 0.144 in [7]; 1.08 in assay [8]; 2.11 (inactive) in [9]; 2.17 in assay [10]; -3.46 (inactive) in [11]; 1.4 (inactive) in assay [12]. The z-score was -0.989 (inactive) in assay [14], 2.61 (inactive) in assay [15], 2.18 (inactive) in assay [16] and 0.928 in assay [17]. Also, the composite z-score in assay [13] is 0.62 (inactive); in assay [18] it was 0.0623; in assay [19] it was -0.503 (inactive); with XIP peptide (Xip251-270) it was -0.985.

As to `C=CCNC(=O)[C@H]1[C@@H]2C(=O)O[C@@H](c3ccccc3)[C@@H](c3ccccc3)N2[C@@H](c2ccc(OCCO)cc2)[C@]12C(=O)Nc1ccc(C#CCCO)cc12`, the z-score in assay [1] is 2.12; in [2], 1.05; in [3] it was 0.416; in assay [4], 0.364; in [5], 0.355; in assay [6], 0.815 (inactive). In addition, the z-score in assay [7] was -0.307; in [8], 0.128; in assay [9] it was 0.865 (inactive); in assay [10], -0.0836; in assay [11], -0.0378 (inactive); in [12] it was 0.806 (inactive). Further, the z-score in assay [14] is 1.25 (inactive); in assay [15] it was 0.645 (inactive); in [16], 0.499 (inactive); in assay [17] it was 1.28. Also, the composite z-score is 0.0436 (inactive) in assay [13], -0.0371 in [18], 0.331 (inactive) in assay [19] and 0.81 with XIP peptide (Xip251-270).

On to `COC(=O)C1=CC(c2ccc(CO)cc2)=CC(c2cccs2)N(C)C=C1C(=O)OC` (stereo not given), for which the z-score in assay [1] is 2.32; in assay [2], -0.0015; in assay [3], -0.517; in assay [4], -0.257; in assay [5] it was 0.636; in [6] it was 0.375 (inactive). The z-score in assay [7] is -0.327; in [8], 0.12; in [9] it was 0.446 (inactive); in assay [10] it was -0.419; in assay [11], -2.16 (inactive); in assay [12] it was 0.173 (inactive). Besides, the z-score in [14] is -0.688 (inactive); in assay [15], 1.05 (inactive); in assay [16], 0.542 (inactive); in assay [17] it was 1.05. The composite z-score in assay [13] is -1.75 (inactive); in assay [18], 0.0049; in assay [19] it was 1.84 (inactive); with XIP peptide (Xip251-270), 0.302.

With `C=C(COC)C(=O)CC[C@H](OC(=O)c1ccccc1-c1ccccc1C(=O)O)c1ccccc1OCCO`, the z-score in assay [1] is 0.819; in assay [2], -0.927; in assay [3], -1.41; in [4] it was 0.0361; in [5] it was 0.618; in assay [6], 0.819 (inactive). Besides, the z-score in assay [7] is -0.437; in [8], 0.24; in assay [9], 0.283 (inactive); in assay [10], 0.365; in [11], -1.26 (inactive); in assay [12], 0.732 (inactive). Further, the z-score in [14] is -0.524 (inactive); in assay [15], 1.54 (inactive); in [16], 0.515 (inactive); in assay [17] it was 0.439. Besides, the composite z-score in assay [13] was -1.46 (inactive); in [18], -0.111; in assay [19], 1.43 (inactive); in the assay on XIP peptide (Xip251-270) it was 0.356.
